In PubChem BioAssay (Tox21):
Records with an inconclusive call do not appear. Calls of active or inactive are those of the source. Unless noted, calls come from the whole dose curve; as a rule, active = well fitted curve in the direction sought with a large enough effect in the repeat runs; inconclusive = weak or mixed curves; inactive = no such curve, though single readings can be large; an effect the other way counts as inactive or inconclusive.

Legend:
[1] = qHTS assay to identify small molecule agonists of the hypoxia (HIF-1) signaling pathway - cell viability counter screen (AID 1224844; calls by dose curve; note: nearly all actives have a fitted effect of over 50% in size); conditions: HRE-bla ME-180 viability, CellTiter-Glo luminescence, 17 h; series mostly up to 76.8 µM
Outline: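 Cytotoxicity measured by CellTiter-Glo ATP luminescence in the wells also read for beta-lactamase signal. Cells were HRE-bla ME-180 (2,000/well, 0.5% dialyzed FBS), exposed to compounds for 17 h at 37C.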

[2] = qHTS assay to identify small molecule agonists of H2AX (AID 1224845; active = well fitted activation curve with a large enough effect in the signal ratio in the repeat runs, not every such curve was filed as active; the % refers to the signal ratio); conditions: CHO-K1 phospho-H2AX Ser139 HTRF, 3 h; series mostly up to 154 µM
Outline: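 Wild-type CHO-K1 cells plated overnight, then exposed 3 hr at 37C to compounds at 15 concentrations (0.76% DMSO). Lysed, then HTRF anti-pH2AX(S139)-cryptate/anti-H2AX-d2 detection after 24 hr at room temperature; emissions 665 and 620 nm.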

[3] = qHTS assay to identify small molecule agonists of the hypoxia (HIF-1) signaling pathway (AID 1224846; active = well fitted activation curve with a large enough effect in the signal ratio in the repeat runs, not every such curve was filed as active; the % refers to the signal ratio); conditions: HRE-bla ME-180 cells, beta-lactamase ratio, 17 h; series mostly up to 76.8 µM
Outline: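 Compounds added to ME-180 cells carrying hypoxia-response-element beta-lactamase reporter (0.5% dialyzed FBS, 5 h preplating), 17 h at 37C; agonist activity detected by CCF4-AM B/G FRET read-out.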

[4] = qHTS assay to identify small molecule agonists of H2AX - cell viability counter screen (AID 1224847; calls by dose curve; note: top concentration of the series differs between compounds; nearly all actives have a fitted effect of over 30% in size); conditions: CHO-K1 viability, CellTiter-Glo luminescence, 3 h; series mostly up to 154 µM
Outline: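 After overnight plating of 1000 CHO-K1 cells per well, a 15-concentration compound series was applied for 3 hr at 37C. Luminescence from CellTiter-Glo, read following 30 min at room temperature, reflected cell viability.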

[5] = qHTS RealTime-Glo MT Cell Viability Assay in HepG2 cells - 24 hour (AID 1224867); conditions: RealTime-Glo luminescence; series mostly up to 76.8 µM; note: nearly all actives have a fitted effect of over 50% in size
Outline: (§1)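 HepG2 cells were seeded at 600 cells/well together with NanoLuc luciferase and a cell-permeant prosubstrate, preincubated 5 h at 37 C/5% CO2, then pin-dosed with compounds in DMSO. Nonlytic luminescence from viable cells was read at each time point.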

[6] = qHTS RealTime-Glo MT Cell Viability Assay in HEK293 cells - 32 hour (AID 1224868); conditions: RealTime-Glo luminescence; series mostly up to 76.8 µM; note: top concentration of the series differs between compounds; nearly all actives have a fitted effect of over 50% in size
Outline: (§2)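 HEK293 cells were seeded at 600 cells/well together with NanoLuc luciferase and cell-permeant prosubstrate, preincubated 5 h at 37 C/5% CO2, then given compound in DMSO by pintool. Luminescence from viable-cell prosubstrate reduction was read repeatedly over 40 h.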

[7] = A CellTox Green Cytotoxicity Assay to monitor cytotoxicity in HEK293 cells - 0 hour (AID 1224869); conditions: CellTox Green fluorescence; series mostly up to 76.8 µM; note: nearly all actives have a fitted effect of over 50% in size
Outline: (§3)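 Fluorescence from a DNA-binding dye excluded by viable cells was measured repeatedly in the same HEK293 wells (600 cells/well) during continuous compound exposure at 37 C. Each assay gives one read point: 0, 8, 16, 24, 32 or 40 h.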

[8] = A CellTox Green Cytotoxicity Assay to monitor cytotoxicity in HEK293 cells - 40 hour (AID 1224871); conditions: CellTox Green fluorescence; series mostly up to 76.8 µM; note: nearly all actives have a fitted effect of over 45% in size
Outline: as §3

[9] = qHTS RealTime-Glo MT Cell Viability Assay in HepG2 cells - 8 hour (AID 1224873); conditions: RealTime-Glo luminescence; series mostly up to 76.8 µM; note: nearly all actives have a fitted effect of over 55% in size
Outline: (§4)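 HepG2 cells mixed with RealTime-Glo MT reagents (NanoLuc plus cell-permeant prosubstrate) were seeded at 600 cells/well, incubated 5 h at 37 C/5% CO2, then pinned with compounds in DMSO; nonlytic luminescence tracked viability during 40 h treatment.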

[10] = qHTS RealTime-Glo MT Cell Viability Assay in HEK293 cells - 40 hour (AID 1224874); conditions: RealTime-Glo luminescence; max response: stronger effect = lower value; note: nearly all actives have a fitted effect of over 50% in size
Outline: (§5)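 Luminescence, which tracks viable cell number through reduction of the prosubstrate to a NanoLuc substrate, was read over continuous 37 C culture. Cells (600/well) were premixed with reagent and rested 5 h before 23 nL of compound in DMSO was pinned.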

[11] = A CellTox Green Cytotoxicity Assay to monitor cytotoxicity in HEK293 cells - 24 hour (AID 1224875); conditions: CellTox Green fluorescence, stronger effect = higher value; series mostly up to 76.8 µM; note: nearly all actives have a fitted effect of over 45% in size
Outline: as §3

[12] = A CellTox Green Cytotoxicity Assay to monitor cytotoxicity in HepG2 cells - 16 hour (AID 1224876); conditions: CellTox Green fluorescence; series mostly up to 76.8 µM; note: nearly all actives have a fitted effect of over 45% in size
Outline: (§6)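 Real-time cytotoxicity: fluorescence of a cell-impermeant cyanine dye binding DNA of dead HepG2 cells, measured repeatedly (0–40 h) during compound exposure at 37 C. Cells seeded 600/well with reagent, dosed after 5 h.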

[13] = qHTS RealTime-Glo MT Cell Viability Assay in HepG2 cells - 32 hour (AID 1224877); conditions: RealTime-Glo luminescence; series mostly up to 76.8 µM; note: nearly all actives have a fitted effect of over 55% in size
Outline: as §1

[14] = A CellTox Green Cytotoxicity Assay to monitor cytotoxicity in HepG2 cells - 24 hour (AID 1224878); conditions: CellTox Green fluorescence; series mostly up to 76.8 µM; note: nearly all actives have a fitted effect of over 45% in size
Outline: as §6

[15] = A CellTox Green Cytotoxicity Assay to monitor cytotoxicity in HepG2 cells - 40 hour (AID 1224879); conditions: CellTox Green fluorescence; series mostly up to 76.8 µM; note: nearly all actives have a fitted effect of over 40% in size
Outline: as §6

[16] = qHTS RealTime-Glo MT Cell Viability Assay in HEK293 cells - 0 hour (AID 1224880); conditions: RealTime-Glo luminescence; series mostly up to 76.8 µM
Outline: as §5

[17] = qHTS RealTime-Glo MT Cell Viability Assay in HepG2 cells - 40 hour (AID 1224870); conditions: RealTime-Glo luminescence; series mostly up to 76.8 µM; note: nearly all actives have a fitted effect of over 50% in size
Outline: as §4

[18] = qHTS RealTime-Glo MT Cell Viability Assay in HEK293 cells - 16 hour (AID 1224872); conditions: RealTime-Glo luminescence; series mostly up to 76.8 µM
Outline: as §2

[19] = qHTS assay to identify small molecule antagonists of the estrogen related receptor (ERR) signaling pathway from Tox21 library (AID 1224848); conditions: ERR reporter cell line, luciferase antagonist mode, 18 h; series mostly up to 92.4 µM; note: nearly all actives have a fitted effect of over 50% in size
Outline: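 First, 2,000 ERR cells per well were plated and held 6 h at 37 C/5% CO2. Next, compounds in DMSO were pinned in and left 18 h at 37 C. Finally, ONE-Glo was added and luminescence read after 30 min at room temperature.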

[20] = qHTS assay to identify small molecule agonists of the estrogen related receptor (ERR) signaling pathway from Tox21 library (AID 1224849; calls by dose curve; note: nearly all actives have a fitted effect of over 15% in size); conditions: ERR reporter cell line, ONE-Glo luciferase, 18 h; series mostly up to 92.4 µM
Outline: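 Luminescent agonist read-out (One-Glo, 30-minute room-temperature incubation) following 18-hour compound treatment at 37 C of the ERR cell line, which had been plated 6 hours before dosing.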
% is set by controls: 0 for no effect and ±100 for the full control effect.

COc1cccc(OC)c1C(=O)N[C@@H]1C(=O)N2[C@@H]1SC(C)(C)[C@@H]2C(=O)O
inactive: Potency [1] | Potency [2] | outcome [3] | outcome [4] | outcome [5] | Potency [6] | outcome [7] | Potency [8] | outcome [9] | max response [10] 4.53% | outcome [11] | outcome [12] | Potency [13] | outcome [14] | Potency [15] | Potency [16]

C=COC(=O)C(C)(CC)CCC(C)C (stereo not given)
inactive: Potency [1] | Potency [2] | outcome [3] | outcome [4] | outcome [5] | Potency [6] | Potency [17] | Potency [8] | Potency [18] | outcome [9] | max response [10] 0.193% | outcome [11] | outcome [12] | Potency [13] | outcome [14] | Potency [15] | Potency [16]

NC(=O)N1c2ccccc2CC(=O)c2ccccc21
inactive: Potency [1] | Potency [2] | outcome [3] | outcome [5] | Potency [6] | outcome [7] | Potency [8] | Potency [18] | outcome [9] | max response [10] 2.12% | outcome [11] | outcome [12] | Potency [13] | outcome [14] | Potency [16]

O=C1CCCCCCCCCCCCCCO1
inactive: Potency [1] | Potency [2] | outcome [3] | outcome [5] | Potency [6] | Potency [17] | Potency [8] | Potency [18] | outcome [9] | max response [10] 0.109% | outcome [11] | outcome [12] | Potency [13] | outcome [14] | Potency [16]

CCC(=O)OCc1ccccc1
inactive: Potency [1] | Potency [2] | outcome [3] | outcome [5] | Potency [6] | outcome [7] | Potency [8] | Potency [18] | outcome [9] | max response [10] -6.18% | outcome [11] | outcome [12] | Potency [13] | outcome [14] | Potency [15] | Potency [16]

NC(=O)N[C@@H](CCC(=O)O)C(=O)O
inactive: Potency [1] | Potency [2] | outcome [3] | Potency [6] | outcome [7] | Potency [17] | Potency [8] | outcome [9] | max response [10] 5.25% | outcome [11] | outcome [12] | Potency [13] | Potency [15] | Potency [16]

O=S(=O)(O)c1cccc2c(S(=O)(=O)O)cccc12
inactive: Potency [1] | Potency [2] | outcome [4] | Potency [19] | outcome [20] | outcome [5] | outcome [7] | Potency [17] | Potency [8] | outcome [9] | outcome [12] | Potency [13] | outcome [14] | Potency [15] | Potency [16]

CC(=O)OCC(=O)[C@@]1(O)[C@H](C)C[C@H]2[C@@H]3CCC4=CC(=O)C=C[C@]4(C)[C@@]3(F)[C@@H](O)C[C@@]21C
inactive: Potency [1] | Potency [2] | outcome [4] | Potency [19] | outcome [5] | Potency [6] | outcome [7] | Potency [8] | Potency [18] | outcome [9] | max response [10] 5.93% | outcome [11] | outcome [12] | Potency [13] | outcome [14] | Potency [15] | Potency [16]
